Hit rate of the full screen: of about 220,000 compounds, about 530 (0.24%) were called active. Only a selection was taken, and actives are over-represented in it overall. Measured potencies and affinities stand elsewhere. Values without a mark were called inactive. Rule as the data show it: active = inhibition above about 13%; inconclusive = no clear call, values can overlap the other calls; inactive = below that.
Each molecule was assayed against Bifunctional protein GlmU (Mycobacterium tuberculosis (strain ATCC 25618 / H37Rv)) (UniProt P9WMN3) (assay: inhibition of mycobacterial GlmU enzyme – biochemical, glucosamine-1-phosphate acetyltransferase (AID 1376;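 also: 0% = complete reaction with vehicle and 100% = reaction without substrate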)). Conditions: M. tuberculosis GlmU acetyltransferase enzyme assay; active compounds read high;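 tested at 30 µM in the primary screen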.
Bifunctional protein GlmU (Mycobacterium tuberculosis (strain ATCC 25618 / H37Rv)), sequence (P9WMN3 whole entry, looked up): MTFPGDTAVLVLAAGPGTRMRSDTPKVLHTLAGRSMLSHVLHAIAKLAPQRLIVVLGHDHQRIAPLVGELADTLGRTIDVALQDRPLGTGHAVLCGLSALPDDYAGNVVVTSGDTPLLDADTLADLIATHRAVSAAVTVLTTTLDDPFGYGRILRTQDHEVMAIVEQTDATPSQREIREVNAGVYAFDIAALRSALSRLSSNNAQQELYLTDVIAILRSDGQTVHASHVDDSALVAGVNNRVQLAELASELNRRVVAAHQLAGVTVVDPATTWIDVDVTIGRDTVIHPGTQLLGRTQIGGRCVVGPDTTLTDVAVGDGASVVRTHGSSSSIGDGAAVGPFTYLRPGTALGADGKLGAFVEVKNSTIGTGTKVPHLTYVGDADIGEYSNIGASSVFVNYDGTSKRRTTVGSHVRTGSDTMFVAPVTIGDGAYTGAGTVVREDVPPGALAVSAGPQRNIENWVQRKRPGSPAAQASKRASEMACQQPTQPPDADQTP

| SMILES | inhibition |
| --- | --- |
| CCc1nnc(NC(=O)c2cccc(S(=O)(=O)N3CC(c4ccccc4)CC3=O)c2)s1 (centres undefined) | 5.84% |
| CCCCN(C)CCC(=O)Nc1ccc(F)c(F)c1 | 0.07% |
| CCOC(=O)C1CCCN(CC(=O)Nc2c(F)c(F)c(F)c(F)c2F)C1 (centres undefined) | 0.78% |
| CCOC(=O)C1=C(C)N=C2SC(C)C(=O)N2C1c1ccc(OCC)c(OCC)c1 (centres undefined) | 14.7% (active) |
| O=C(CSc1nc2ccccc2n1CCc1ccccc1)c1ccc(O)c(O)c1 | 23.3% (active) |
| O=C(/C=C/c1ccccc1)Oc1cccc2cccnc12 | 0.34% |
| CS(=O)(=O)c1nsc2nc(=O)c(/C=C3\C=Nc4ccccc43)c(N)n12 | 9.05% |
| Cc1cccc(NNC(N)=S)c1C | 1.37% |
| CC1=CC(C)(C)N(C)C(=O)N1c1ccc(Cl)cc1 | -0.04% |
| Cc1ccc2nc(-c3ccc(NC(=O)CSCC(=O)O)cc3)sc2c1 | 4.5% |
| O=C(CSc1nnc(-c2ccco2)c(-c2ccco2)n1)c1ccccc1 | 0.16% |
| Cc1ccc(/C=N/NC(=O)C[n+]2ccccc2)o1 | 5.08% |
| O=C(c1ccccc1)N1CCN(Cc2c[nH]c3ccccc23)CC1 | -4.61% |
| Nc1nonc1C(=O)N/N=C/c1ccc(-c2cccc([N+](=O)[O-])c2)o1 | 1.58% |
| O=[N+]([O-])c1ccc(O)c(/C=N/Nc2nc3ccccc3[nH]2)c1 | 2.26% |
| O=C1/C(=C/c2cccc(Br)c2)SC(=S)N1/N=C/c1cc([N+](=O)[O-])ccc1O | -5.24% |
| CNS(=O)(=O)c1c(C)cc(C)c(N(C)S(=O)(=O)c2ccccc2)c1C | 4.09% |
| COC(=O)c1cc(C#N)c(Oc2ccc(OC)cc2)nc1C | 8.02% |
| N#CCCN(Cc1cccnc1)C(=S)NC(=O)C1CC1 | -4.01% |
| COC(=O)/C=C/c1ccc(-n2cncn2)cc1 | 0.5% |
| Cc1csc(SCC(=O)N(C)CC(=O)Nc2ccc(F)cc2)n1 | -5.2% |
| Cc1ccc(N2C(=O)C(Cc3ccc(O)cc3)NC2=S)cc1C (centres undefined) | -4.47% |
| COc1cc(/C=C2\CC/C(=C\c3cc(OC)c(O)c(OC)c3)C2=O)cc(OC)c1O | 14.3% (active) |
| Cc1cc(/C=N/NC(=O)c2cccc([N+](=O)[O-])c2)c(C)n1-c1ccccc1 | -3.02% |
| COC(=O)c1ccc(N=NNc2ccccc2)cc1 | 4.94% |

| SMILES | inhibition |
| --- | --- |
| O=CC(Cl)P(=O)(N1CCOCC1)N1CCOCC1 (centres undefined) | 5.15% |
| O=C(O)c1cccc(-n2cccc2/C=C2/NC(=O)N(Cc3ccccc3F)C2=O)c1 | 7.3% |
| CC(C)N1CCC(N2CCN(Cc3ccc4nsnc4c3)CC2CCO)CC1 (centres undefined) | -6.91% |
| COc1cc(OC)cc(C(=O)O/N=C(\N)c2ccccn2)c1 | -3.71% |
| N#C/C(=C\c1ccc(C(=O)O)cc1)c1nc2sc3c(c2c(=O)[nH]1)CCCC3 | 14.3% (active) |
| CCOc1ccc(N2C(=O)CS/C2=C(\C(Cl)=C(Cl)Cl)[N+](=O)[O-])cc1 | 7.22% |
| CCS(=O)(=O)N1CCN(CC(=O)NC2CCCCC2)CC1 | 2.03% |
| CCC(=O)NC1CCN(C(=S)NC)CC1 | -4.03% |
| OCCNc1nc(Nc2ccccc2Cl)nc(N2CCCC2)n1 | 2.46% |
| O=C(NCCO)c1ccc2nc(-c3ccco3)c(-c3ccco3)nc2c1 | 5.04% |
| S=C=Nc1ccccn1 | -0.05% |
| c1ccc2oc(-c3[nH]ncc3CN3CCSCC3)cc2c1 | 0.41% |
| C/C(=C\c1ccccc1)CN1CCN(c2ccccc2)CC1 | 2.64% |
| O=C(NCc1ccccc1)c1c(O)c2cccc3c2n(c1=O)CCC3 | -6.36% |
| Cc1ccccc1C(=O)N1CCN(c2ccc(NC(=O)c3ccc4c(c3)OCO4)cc2)CC1 | -4.66% |
| Cc1cc(N)n(-c2ccc3ccccc3c2)n1 | 0.94% |
| COc1ccc(/C=C2/C(=N)N3C(=NC2=O)Sc2cc(S(C)(=O)=O)ccc23)cc1OC | 3.31% |
| CC1=C(C(=O)Nc2ccccn2)C(c2ccc(Br)cc2)NC(=S)N1 (centres undefined) | 14.3% (active) |
| O=C(Nc1cc2c(ccc3ccccc32)oc1=O)C1CCCCC1 | 0.95% |
| COc1ccc(Cc2c(O)nc[nH]c2=O)cc1 | 22.8% (active) |
| O=C(O)c1cc(O)c2c(c1)C(=O)c1cc(O)cc(O)c1C2=O | 13.3% (active) |
| C/C(=N\NC(=O)c1ccccc1)c1ccccc1Br | 3.08% |
| N#Cc1ccccc1OCC(=O)C1CC1 | 5.73% |
| COc1ccc(C(=O)NC(=S)NC(C)(C)C)cc1Br | -2.26% |
| Cc1ccc(NC(=S)N/N=C2\CC(C)(C)Oc3ccc(O)cc32)cc1 | 0.56% |

| SMILES | inhibition |
| --- | --- |
| O=C(c1coc(=O)c(Br)c1)N1CCC(C(O)(c2ccccc2)c2ccccc2)CC1 | -1.06% |
| COc1ccc(CS(=O)/C(Cl)=C(/Cl)C(=O)Nc2ccc(OC)nc2)cc1 (centres undefined) | 14.6% (active) |
| COC(=O)c1cnc(N2CCCN(S(=O)(=O)c3ccc(C(F)(F)F)cc3)CC2)nc1C(F)(F)F | 1.89% |
| O=c1[nH]nc(SCc2nnc(-c3cccc(Cl)c3)o2)n1C1CCCCC1 | 1.07% |
| Cc1ccc(NC(=O)CN2C(=O)S/C(=C\c3cccn3-c3cccc(C(=O)O)c3)C2=O)cc1C | 6.74% |
| COc1ccccc1NC(=O)Cn1c(CN2CCCCC2)nc2ccccc2c1=O | 0.52% |
| Cc1cc(C)c(NC2=NS(=O)(=O)c3ccccc32)c(C)c1 | 0.24% |
| CC1CC(=O)c2c(cc3c(-c4c(O)cc(O)c5c(O)c6c(cc45)OC(C)CC6=O)c(O)cc(O)c3c2O)O1 (centres undefined) | 18.9% |
| Cc1ccc(-n2c(-c3ccccc3)cc(/C=N/NC(=O)CC#N)c2-c2ccccc2)cc1 | -1.01% |
| Cc1ccc(N=C2NC(=O)/C(=C/C=C/c3ccco3)S2)cc1 | 4.9% |
| CCn1c(SCC(=O)NCCc2ccccc2)nnc1C(C)C | 1.51% |
| CC1(c2nnc(Cc3ccccc3)o2)CC(c2ccc([N+](=O)[O-])cc2)=NO1 (centres undefined) | -2.83% |
| CN1C(=O)/C(=C/c2coc3ccc(O)cc3c2=O)SC1=S | 2.74% |
| Cc1cccc(-n2c(=O)[nH]c3c(C(N)=O)nc(C(C)C)nc32)c1 | 0.14% |
| COc1ccc2c(c1)CCc1c(C(=O)N3CCOCC3)noc1-2 | 13.8% (active) |
| O=C(NNC(=S)NC(=O)c1cccnc1)c1ccc(Cl)cc1 | -3.46% |
| O=C(CSc1nnnn1-c1ccc(O)cc1)c1cc2ccccc2o1 | -1.55% |
| CS(=O)(=O)N(CC(=O)Nc1cccc(F)c1)c1cccc([N+](=O)[O-])c1 | 2.56% |
| Cn1cnc([N+](=O)[O-])c1Oc1ccc2ccccc2c1 | -3.73% |
| Cc1cc(C)c(NC(=O)COC(=O)c2cccc3c2C(=O)c2ccccc2C3=O)c(C)c1 | 3.23% |
| CCSC1=N/C(=C\c2ccc(-c3ccccc3[N+](=O)[O-])o2)C(=O)S1 | 6.21% |
| Cc1cc(C)n(-c2ccc(C(=O)OCC(=O)Nc3ccc(S(=O)(=O)N4CCCCC4)cc3)cc2)n1 | 0.24% |
| COc1cccc(C(=O)CSc2nnc(-c3cccs3)o2)c1 | 4.7% |
| COc1ccc(CC(=O)N/N=C/c2ccc(-c3cccc(C(=O)O)c3)o2)cc1OC | 9.43% |
| COc1cc2cccc(OC)c(=O)c2c(O)c1OC | -3.83% |

| SMILES | inhibition |
| --- | --- |
| OC(COc1ccc(Br)cc1)CN1CCOCC1 (centres undefined) | -1.6% |
| O=C(CSc1ccc(Cl)cc1)NN=C1CCCCCC1 | 0.28% |
| Cc1nn(-c2ccccc2)c(=S)c2ccccc12 | -0.11% |
| CCOC(=O)CSc1nc2sc(C)c(C)c2c(=O)n1C | 3.47% |
| CCC(C)(NC(=O)Cc1c[nH]c2ccccc12)C(=O)NC1CCCCC1 (centres undefined) | 0.49% |
| O=C(Nc1ccc(N2CCOCC2)cc1)Nc1ccc2nc(-c3ccco3)c(-c3ccco3)nc2c1 | -3.2% |
| CCOC(=O)c1oc2nc(CC(C)C)c3c(c2c1N)CCCC3 | 2.38% |
| CC1=C(C#N)c2nc(N)c(C#N)c(C)c2/C1=C\c1ccc(OCC(=O)O)c(Cl)c1 | 4.55% |
| Cn1c2ccccc2c2cc(C(=O)N3CCN(CCO)CC3)sc21 | 12.8% (active) |
| Cn1c(SCC(=O)c2ccc3c(c2)NC(=O)CO3)nc2ccccc21 | -5.28% |
| CCCCn1c(SCC(=O)N2CCCCC2C)nc2cc(S(N)(=O)=O)ccc21 (centres undefined) | -1.4% |
| Cc1ccc(SC(C)c2nc(-c3ccccc3)no2)cc1 (centres undefined) | 14.3% (active) |
| CCOc1ccc(/C=C(\C#N)C(=O)Nc2cccnc2)cc1 | -3.21% |
| CCOc1ccc(N2C(=O)c3cccnc3C2Nc2ccc(C)c(C)c2)cc1 (centres undefined) | -5.6% |
| COc1cccc(C(=O)Cn2c(=N)n(C)c3ccccc32)c1 | 13% (active) |
| Cc1ccnc(NC(=O)c2ccc3c(c2)S(=O)(=O)c2ccccc2C3=O)c1 | 1.48% |
| O=C(CNc1cccc(C(F)(F)F)c1)N/N=C/c1ccccc1C(=O)O | 13.4% (active) |
| O=c1cc(O)c2c(=O)n(-c3ccccc3)c3c(c2o1)CCCCC3 | 13% (active) |
| O=C(O)c1ccc2c(c1)C(=O)/C(=C\c1ccco1)C2=O | 17.2% (active) |
| CCN(CC)CCN(Cc1cc2cc3c(cc2[nH]c1=O)OCCO3)C(=O)NC1CCCCC1 | 4.4% |
| CCCNC(=O)Cn1sc2nc(C)cc(C)c2c1=O | 9.09% |
| CC(C)(CN=C1NS(=O)(=O)c2ccccc21)CNC(=O)CN1C(=O)c2ccccc2C1=O | 0.96% |
| CCS(=O)(=O)c1c([N+](=O)[O-])ncn1C | 5.34% |
| CCc1nnc(NC(=O)C2CCCN(S(=O)(=O)c3ccc(OC)cc3)C2)s1 (centres undefined) | -3.09% |
